This is a sample that favours compounds with a hit; in the whole collection about 31% have one here.
CYP2C19 activ = human CYP2C19 activators, primary screen, biochemical, luminescence; activation factor at 5 µM; Cytochrome P450 2C19 (Homo sapiens), P33261; recombinant CYP2C19, luciferin-H EGE luminescence; active compounds read high; 0 = fully inhibited enzyme, 1 = untreated enzyme; 96,000 tested, under 10 active;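 active = activation factor of at least 2 at 5 µM in the primary screen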;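 note: 0 = wells with 2.5 mM tranylcypromine and 1 = vehicle-only wells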
PLAP act = PLAP enzyme activators, biochemical, luminescence, HTS; Alkaline phosphatase, placental type (Homo sapiens), P05187; purified PLAP enzyme, luminescent substrate read-out; active compounds read high; activation fold at 20 µM; actives 1.2% (n = 96,000); in the data active = activation fold above about 2
Target sequence (P05187 whole entry, looked up): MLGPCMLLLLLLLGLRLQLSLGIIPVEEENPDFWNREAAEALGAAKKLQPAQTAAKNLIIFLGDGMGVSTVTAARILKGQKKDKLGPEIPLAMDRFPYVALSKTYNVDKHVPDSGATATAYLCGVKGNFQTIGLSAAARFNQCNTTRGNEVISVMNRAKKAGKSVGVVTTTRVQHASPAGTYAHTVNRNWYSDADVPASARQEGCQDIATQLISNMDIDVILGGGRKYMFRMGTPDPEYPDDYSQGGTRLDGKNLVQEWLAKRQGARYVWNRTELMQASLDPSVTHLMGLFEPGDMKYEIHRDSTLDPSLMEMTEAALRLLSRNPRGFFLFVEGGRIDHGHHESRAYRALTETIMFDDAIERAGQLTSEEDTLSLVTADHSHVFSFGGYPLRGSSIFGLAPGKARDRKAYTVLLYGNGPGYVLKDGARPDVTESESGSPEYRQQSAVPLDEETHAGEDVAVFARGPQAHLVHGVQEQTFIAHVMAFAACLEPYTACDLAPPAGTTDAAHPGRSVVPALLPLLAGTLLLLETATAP
CYP2C19 inhib = blockers of cytochrome P450 2C19 activity – biochemical, luminescence, ADME assay, primary screen; inhibition, % at 5 µM; CYP2C19 Supersomes, luciferin-H EGE luminescence, 30 min; actives 21% (n = 96,000); P33261;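 active = CYP2C19 inhibition above a set limit at 5 µM in the primary screen, cut at about 50% in these data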;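 note: plate controls were negative control wells for no effect and 2.5 mM tranylcypromine positive control for full effect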
CYP2C9 act = human CYP2C9 activators, primary screen, biochemical, luminescence; recombinant CYP2C9, luciferin-H conversion; active compounds read high; factor 1 = untreated enzyme, 0 = blocked; AID 1024, 2008; Cytochrome P450 2C9 (Homo sapiens), P11712; activation factor at 5 µM; actives 1.4% (n = 96,000);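 active = activation factor of 2 or more for CYP2C9 at a 5 µM dose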;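 note: 0 = sulfaphenazole-blocked wells and 1 = vehicle-only wells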
CYP2C9 inh = blockers of cytochrome P450 2C9 activity – biochemical, luminescence, ADME assay, primary screen; CYP2C9 Supersomes, luciferin-H conversion; inhibition, % at 5 µM; actives 20% (n = 96,000);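 active = blocking of liver enzyme CYP2C9 beyond about 50% at 5 µM, limit read from the data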
* hit, by the source's call.

For CCOC(=O)C1CCN(Cc2nc3ccc(Cl)cc3n2CCO)CC1 the results were CYP2C19 activ 0.7, PLAP act 1.1, CYP2C19 inhib 26, CYP2C9 act 0.9 and CYP2C9 inh 6.
Cc1[nH]n(C(C)(C)C)c(=O)c1Sc1ccc(Cl)cc1 was read as CYP2C19 activ 0.5, PLAP act 1, CYP2C19 inhib 54*, CYP2C9 act 0.5 and CYP2C9 inh 54*.
Screening Cc1ccc(C)c(OCC(=O)Nc2nc3ccc([N+](=O)[O-])cc3s2)c1C returned CYP2C19 activ 1.2, PLAP act 1.1, CYP2C19 inhib -24, CYP2C9 act 1.2 and CYP2C9 inh -25.
`Cn1c(CNc2ccc(Cl)cc2)nc2ccccc21` gave CYP2C19 activ 0, PLAP act 0.7, CYP2C19 inhib 98*, CYP2C9 act 0.2 and CYP2C9 inh 84*.
Screening O=C(COc1ccc2ccccc2c1CN1CCOCC1)N1CCc2ccccc21 returned CYP2C19 activ 0.7, PLAP act 1.7, CYP2C19 inhib 26, CYP2C9 act 0.8 and CYP2C9 inh 24.
O=C(C1CCCN(S(=O)(=O)c2cccc3nsnc23)C1)N1CCc2ccccc21 (stereo not drawn) was read as CYP2C19 activ 0.5, PLAP act 1, CYP2C19 inhib 52*, CYP2C9 act 0.3 and CYP2C9 inh 74*.
For Cc1ccc(CN2CCN(c3ncccn3)CC2)o1 the results were CYP2C19 activ 0.3, PLAP act 1.2, CYP2C19 inhib 68*, CYP2C9 act 0.7 and CYP2C9 inh 31.
Screening CC(C)CCN(C)C1CCN(C(=O)Nc2c(F)cccc2F)CC1 returned CYP2C19 activ 1, PLAP act 1.1, CYP2C19 inhib 2, CYP2C9 act 1 and CYP2C9 inh 3.
Screening Cc1ccc(C)c2[nH]c(=O)c(CN(CC3CCCO3)C(=O)NC3CCCCC3)cc12 (stereo not drawn) returned CYP2C19 activ 0.7, PLAP act 1.4, CYP2C19 inhib 29, CYP2C9 act 0.3 and CYP2C9 inh 72*.
`COC(=O)c1ccc(Cc2ccc(C(=O)OC)o2)o1` gave CYP2C19 activ 0.8, PLAP act 1.1, CYP2C19 inhib 20, CYP2C9 act 0.9 and CYP2C9 inh 6.
Screening CCCC(=O)Nc1ccccc1NC(=O)CN(C)S(=O)(=O)c1ccccc1 returned CYP2C19 activ 0.9, PLAP act 0.7, CYP2C19 inhib 10, CYP2C9 act 0.4 and CYP2C9 inh 58*.
For COc1ccc(C(=O)N2CCN(c3ccc(C)c(C)c3)CC2)cc1OC the results were CYP2C19 activ 0.7, PLAP act 1.6, CYP2C19 inhib 34, CYP2C9 act 1.2 and CYP2C9 inh -17.
For COC(=O)CN(c1ccccc1C)S(C)(=O)=O the results were CYP2C19 activ 1, PLAP act 1, CYP2C19 inhib 3, CYP2C9 act 1.1 and CYP2C9 inh -6.
Screening Cc1c(NC(=O)C(C)Sc2nc3ccccc3c(=O)n2CCO)c(=O)n(-c2ccccc2)n1C (stereo not drawn) returned CYP2C19 activ 0.9, PLAP act 1.9, CYP2C19 inhib 15, CYP2C9 act 0.4 and CYP2C9 inh 58*.
Screening C=CCOC(=O)C1=C(C)NC(SCC(=O)N(CC)CC)=C(C#N)C1c1ccco1 (stereo not drawn) returned CYP2C19 activ 0.3, PLAP act 1, CYP2C19 inhib 69*, CYP2C9 act 0.2 and CYP2C9 inh 80*.
COc1ccc(C2CC3CC(c4ccccc4)N2O3)cc1 (stereo not drawn) was read as CYP2C19 activ 0.1, PLAP act 1.2, CYP2C19 inhib 91*, CYP2C9 act 0.5 and CYP2C9 inh 48.
COC(=O)CNc1nc(-c2ccncc2)nc2ccccc12 was read as CYP2C19 activ 0.4, PLAP act 1.1, CYP2C19 inhib 56*, CYP2C9 act 0.2 and CYP2C9 inh 84*.
Screening CC(=O)Nc1c(NCC(C)C)c2ccccc2oc1=O returned PLAP act 0.8.
